Hits are enriched below; roughly 4.2% of the tested compounds scored in any of these assays.
RecA intein inh – inhibitors of M. tuberculosis RecA intein splicing. P9WHJ3. cell-free RecA intein splicing, fluorescence. inhibition, % (test concentration not listed). actives 0.75% (n = 290,000). AID 2221; in the data active = inhibition above about 30%;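 note: 0% = vehicle wells and 100% = reference inhibitor control wells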
GDH-TPI inh – inhibits GDH-TPI coupling enzymes, artifact for Mtb FBA screen; actives 1.2% (n = 360,000); GDH-TPI coupled enzyme counterscreen, NADH absorbance; inhibition, % at 4.8 µM; in the data active = inhibition above about 30%;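 note: 0% = DMSO wells and 100% = wells lacking the enzyme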
BJeLR lethal – BJeLR cell viability loss; BJeLR (HRASV12) viability, CellTiter-Glo ATP luminescence, 48 h; inhibition, % (no concentration beside the values); actives 0.17% (n = 300,000); AID 1554; in the data active = inhibition above about 50%
FBA Mtb inh – Mtb fructose-bisphosphate aldolase inhibition; P9WQA3; purified M. tuberculosis FBA, fluorescence read-out; inhibition, % at 1 µM; actives 2.3% (n = 360,000); AID 588726; in the data active = inhibition above about 27%;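 note: 0% = vehicle and 100% = reference inhibitor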
Target sequence (P9WQA3 whole entry, looked up): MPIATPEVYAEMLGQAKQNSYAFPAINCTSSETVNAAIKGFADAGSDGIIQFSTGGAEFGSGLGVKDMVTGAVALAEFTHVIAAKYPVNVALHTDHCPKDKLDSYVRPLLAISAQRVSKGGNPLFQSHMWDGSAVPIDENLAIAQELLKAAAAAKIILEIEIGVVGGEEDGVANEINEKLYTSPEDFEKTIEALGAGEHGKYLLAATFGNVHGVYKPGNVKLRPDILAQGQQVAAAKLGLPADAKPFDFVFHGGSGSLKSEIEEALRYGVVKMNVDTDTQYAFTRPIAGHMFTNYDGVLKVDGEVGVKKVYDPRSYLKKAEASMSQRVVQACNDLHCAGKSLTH
PrPC surface inh – cell surface PrPC inhibition, primary TR-FRET screen; P04156; TR-FRET read-out; inhibition, % at 13.8 µM; actives 0.43% (n = 370,000); AID 720596; in the data active = inhibition above about 24%; note: 0% = median of the test wells and 100% = reference compound wells
PrPC confirm – confirmation of inhibitors of cell surface human prion protein; inhibition, % at 13.8 µM; actives 65% (n = 1,500); cell surface PrPC level, TR-FRET; shares compounds with PrPC surface inh; in the data active = inhibition above about 25%
LD9 cytotox – kills or reduces viability of LD9 cells in PrPc counter-screen; LD9 cells cytotoxicity, luminescence viability; shares compounds with PrPC surface inh; inhibition, % at 13.8 µM; actives 29% (n = 1,500); in the data active = inhibition above about 9.5%
Active calls of the source: *.

`COCCN(CCOC)C(=O)[C@@H](Cc1ccccc1)NC(=O)[C@H]1O[C@@H](n2ccc(N)nc2=O)[C@H](O)[C@@H]1O` gave PrPC surface inh 3.
`CC(=O)N1CCN(c2cc(C)nc3nc(C)nn23)CC1` gave PrPC surface inh 1.
For CCCCNC(=O)C[C@H]1C[C@@]2(C(=O)OC)C(=C[C@H](C(C)(C)C)O[C@@H]2C)N(Cc2cccc3ccccc23)C1=O the results were PrPC surface inh 6.
For COc1ccccc1NC(=O)CSc1ncnc2c1oc1ccccc12 the results were GDH-TPI inh -11, BJeLR lethal 3, FBA Mtb inh -3, PrPC surface inh 26*, PrPC confirm 20 and LD9 cytotox 0.
`CCOC(=O)[C@]12CCCCC/C=C\1N(CCc1ccc(Cl)cc1)C(=O)[C@H]2CC(=O)NCC12CC3CC(CC(C3)C1)C2` gave PrPC surface inh -4.
`COc1ccc2nc(N3CCC(C)CC3)c(C#N)cc2c1` gave RecA intein inh -280, GDH-TPI inh 2, BJeLR lethal -5, FBA Mtb inh 9 and PrPC surface inh -7.
Screening CC(=O)N1c2ccc(S(=O)(=O)N3CCCC(C(=O)Nc4ccc(C)cc4)C3)cc2CC1C (stereo unspecified) returned GDH-TPI inh 5, FBA Mtb inh 4 and PrPC surface inh 5.
COC(=O)c1cc(Br)c(=O)n(-c2nccs2)c1 was read as RecA intein inh 0, GDH-TPI inh -3, BJeLR lethal -10, FBA Mtb inh 2, PrPC surface inh 49*, PrPC confirm 94* and LD9 cytotox -3.
For CC(C)NC(=O)c1cc2nc(-c3ccco3)cc(C(F)(F)F)n2n1 the results were RecA intein inh -36, GDH-TPI inh 29, BJeLR lethal -8, FBA Mtb inh 19 and PrPC surface inh -15.
NS(=O)(=O)c1ccc(CCNC(=O)CCCCCn2c(=S)[nH]c3ccc(Br)cc3c2=O)cc1 was read as RecA intein inh 0, GDH-TPI inh 8, BJeLR lethal 1, FBA Mtb inh -2, PrPC surface inh 25*, PrPC confirm 37* and LD9 cytotox -4.
For COc1ccc(C2CC(=O)C3=C(C2)Nc2ccccc2N(C(=O)C2CC2)C3c2cccnc2)cc1OC (stereo unspecified) the results were RecA intein inh 4, GDH-TPI inh 28, BJeLR lethal 23, FBA Mtb inh 0 and PrPC surface inh 5.
`CCCCc1c(-c2ccccc2OC)ncn1Cc1cccc(C)c1` gave PrPC surface inh 14.
Cc1cc(-c2n[nH]c(=S)n2N=Cc2cccc(Oc3ccccc3)c2)n[nH]1 was read as PrPC surface inh -5.
`O=[N+]([O-])c1ccc(OC[C@@H](O)CN2CCC(C(O)(c3ccccc3)c3ccccc3)CC2)c(Cl)c1` gave PrPC surface inh -26.
For C=CCOc1ccc(C2NC(=S)NC(C)=C2C(=O)c2ccccc2)cc1OC (stereo unspecified) the results were RecA intein inh 1, GDH-TPI inh 24, BJeLR lethal -2, FBA Mtb inh -1, PrPC surface inh 43*, PrPC confirm 50* and LD9 cytotox -5.
`O=C(c1cc(C2CC2)nc2ccc(Br)cc12)N1N=C(C(F)F)CC1(O)C(F)F` (stereo unspecified) gave RecA intein inh 0, GDH-TPI inh 11, BJeLR lethal 1, FBA Mtb inh -2, PrPC surface inh 31*, PrPC confirm 21 and LD9 cytotox 1.
`CC(NC1CCCCC1)C(O)C12CC3CC(CC(C3)C1)C2` (stereo unspecified) gave RecA intein inh 0, GDH-TPI inh 17, BJeLR lethal 1, FBA Mtb inh 1, PrPC surface inh 36*, PrPC confirm 28* and LD9 cytotox 2.
`N#CC1c2ccccc2-n2nncc2CN1Cc1cc(Cl)cc(Cl)c1` (stereo unspecified) gave GDH-TPI inh -2, FBA Mtb inh 3, PrPC surface inh 68*, PrPC confirm 91* and LD9 cytotox 98*.
CCCCC(=O)NC(c1ccccc1Cl)c1ccc2cccnc2c1O (stereo unspecified) was read as RecA intein inh 0, GDH-TPI inh -4, BJeLR lethal 6, FBA Mtb inh -6, PrPC surface inh 39*, PrPC confirm 32* and LD9 cytotox 30*.
`C=CCCC1(CCC)C(=O)/C(=C(\O)c2ccccc2)C(=O)C(CCC)=C1OC` (stereo unspecified) gave PrPC surface inh 2.
CC(C)CC(N)c1csc(Nc2ncccn2)n1 (stereo unspecified) was read as GDH-TPI inh -8, FBA Mtb inh 2, PrPC surface inh 42*, PrPC confirm 50* and LD9 cytotox -1.
Cc1nc(Nc2ncc(C(=O)Nc3c(C)cccc3Cl)s2)cc(N2CCN(CCO)CC2)n1 was read as PrPC surface inh 25*, PrPC confirm 19 and LD9 cytotox 1.
For COc1cc(NC(=O)c2cc(=O)[nH]c3ccc(S(=O)(=O)N4CCOCC4)cc23)cc(OC)c1 the results were GDH-TPI inh 7, FBA Mtb inh 3 and PrPC surface inh 7.
Screening C(=CCSc1ccccn1)CSc1ccccn1 returned PrPC surface inh 2.
For Cc1cc(NC(=O)C(C)Sc2nc(-c3cccs3)nc3ccccc23)no1 (stereo unspecified) the results were GDH-TPI inh 14, FBA Mtb inh 3, PrPC surface inh 43*, PrPC confirm 102* and LD9 cytotox -4.
For COc1cc(/C=C/C(=O)NCCn2c(C)cc3ccccc32)cc(OC)c1OC the results were RecA intein inh 5, GDH-TPI inh 0, BJeLR lethal 2, FBA Mtb inh 1, PrPC surface inh 49*, PrPC confirm -4 and LD9 cytotox 10*.
Screening Clc1ccc(Nc2ncnc3ccc(Br)cc23)cc1 returned RecA intein inh 4, GDH-TPI inh 19, BJeLR lethal 6, FBA Mtb inh 5, PrPC surface inh 30*, PrPC confirm 44* and LD9 cytotox 4.
Screening Cc1cccn2c(=O)c3cc(S(=O)(=O)c4ccccc4)c(=N)n(Cc4ccc(F)cc4)c3nc12 returned RecA intein inh 0, GDH-TPI inh 6, BJeLR lethal -10, FBA Mtb inh 3 and PrPC surface inh 3.
Screening COc1ccc(Oc2cnn(-c3ccccc3)c(=O)c2Br)cc1 returned GDH-TPI inh 1, BJeLR lethal -1, FBA Mtb inh 4, PrPC surface inh 27*, PrPC confirm 36* and LD9 cytotox -5.
For COC(=O)C1=C(C)N(Cc2cccc(C(F)(F)F)c2)C(=NCc2cc(OC)c(OC)c(OC)c2)NC1CCc1ccccc1 (stereo unspecified) the results were PrPC surface inh 31*, PrPC confirm 26* and LD9 cytotox 5.
COc1ccc(CCNC(=O)CCC(=O)Nc2ccc3nc(N4CCN(C)CC4)cc(C)c3c2)cc1OC was read as RecA intein inh 0, GDH-TPI inh -8, BJeLR lethal -3, FBA Mtb inh 13 and PrPC surface inh 9.

Screening data deposited in PubChem by several laboratories.
